Data from PubChem BioAssay (Tox21).
Records with an inconclusive call do not appear. A call without a number means that no potency is given here. Active and inactive are the calls of the source. Unless noted, the call rests on the fitted dose curve.

tested on: not listed separately; test: qHTS assay to identify small molecule antagonists of the thyroid receptor (TR) signaling pathway (AID 743065; active means well fitted inhibition curve with a large enough effect in the repeat runs; further: nearly all actives have a fitted effect of over 55% in size); settings: GH3.TRE-Luc, T3-stimulated luciferase inhibition, 23.5 h; series mostly up to 70.3 µM
Procedure, shortened: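 GH3.TRE-Luc rat pituitary cells carrying two TR response elements driving luciferase were plated for 4 h, given compound plus 1 nM T3 (final), and incubated 23.5 h at 37 C. ONE-Glo luminescence measured reporter inhibition; CellTiter-Fluor fluorescence tracked cytotoxicity.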

Structure (SMILES)	Potency
Cc1nnc(SCC2=C(C(=O)O)N3C(=O)[C@@H](NC(=O)Cn4cnnn4)[C@H]3SC2)s1	inactive
O=C1CCCCCCCCCCC(=O)OCCO1	inactive
CC(C)(CO)[C@@H](O)C(=O)NCCC(=O)O	inactive
CCOC(=O)C1CC(=O)C(=C(O)C2CC2)C(=O)C1 (stereo not given)	inactive
CCOc1ccccc1N	inactive

tested on: thyroid hormone receptor (rat, GH3 cells); test: qHTS assay to identify small molecule agonists of the thyroid receptor (TR) signaling pathway (AID 743066); settings: GH3.TRE-Luc cells, TR agonist luciferase, 24 h; series mostly up to 83.9 µM

Structure (SMILES)	outcome
NCCCN1CCN(CCCN)CC1	inactive
CCOC(=O)[C@H](CCc1ccccc1)N[C@@H](C)C(=O)N1Cc2cc(OC)c(OC)cc2C[C@H]1C(=O)O	inactive
COc1ccc(S(=O)(=O)Nc2nnc(CC(C)C)s2)cc1	inactive
C[C@]12C(=O)OC(=O)[C@H]1[C@H]1C=C[C@@H]2C1	inactive
COC(C)CCO (stereo not given)	inactive
Cn1cnc2c(F)c(Nc3ccc(Br)cc3Cl)c(C(=O)NOCCO)cc21	inactive
Cc1cc(S(=O)(=O)O)c(N)cc1Cl	inactive
OC[C@H]1O[C@@H](O[C@H]2[C@H](O)[C@@H](O)[C@H](O)O[C@@H]2CO)[C@H](O)[C@@H](O)[C@H]1O	inactive
C=CCc1cc(OC)c(O)c(C(=O)NCCO)c1	inactive
COc1ccccc1OCC(O)COC(N)=O (stereo not given)	inactive
OCC(CBr)(CBr)CBr	inactive
CC1=C2[C@H](/C=C(\C)C(=O)O)CC[C@@H](C)[C@H]2CC1	inactive
OCCN(CCO)c1ccccc1	inactive
CC(C)C(=O)OC/C=C/c1ccccc1	inactive
CCOC(=O)NCCC[Si](OCC)(OCC)OCC	inactive
O=C1C=CC(=O)O1	inactive
CN1CCN(C2=Nc3cc(F)ccc3Cc3ccccc32)CC1	inactive

Structure (SMILES)	outcome
Oc1ccccc1F	inactive
Nc1cccc(S(=O)(=O)O)c1	inactive
COC(=O)C(C)O (stereo not given)	inactive
CC(C)O	inactive
CCCCC1CCC(=O)O1 (stereo not given)	inactive
CC1(C)O[C@@H]2C[C@H]3[C@@H]4CCC5=CC(=O)CC[C@]5(C)[C@@]4(F)[C@@H](O)C[C@]3(C)[C@]2(C(=O)CCl)O1	inactive
C[C@@H]1CN(c2c(F)c(F)c3c(=O)c(C(=O)O)cn(C4CC4)c3c2F)C[C@H](C)N1	inactive
FC(F)(F)C(Cl)(Cl)Cl	inactive
CN(C)Cc1ccccc1	inactive
FC(F)(F)c1ccccc1	inactive
Cc1ncc(CO)c(CN)c1O	inactive
CCc1cc(Cl)c(OC)c(C(=O)NC[C@@H]2CCCN2CC)c1O	inactive
Cc1nnc(SCC2=C(C(=O)O)N3C(=O)[C@@H](NC(=O)Cn4cnnn4)[C@H]3SC2)s1	inactive
O=C1CCCCCCCCCCC(=O)OCCO1	inactive
CC(C)(CO)[C@@H](O)C(=O)NCCC(=O)O	inactive
CCOC(=O)C1CC(=O)C(=C(O)C2CC2)C(=O)C1 (stereo not given)	inactive
CCOc1ccccc1N	inactive

target: Estrogen receptor (Homo sapiens) (UniProt P03372); test: qHTS assay to identify small molecule antagonists of the estrogen receptor alpha (ER-alpha) signaling pathway (AID 743069; active means well fitted curve in the direction sought with a large enough effect in the signal ratio in the repeat runs, not every such curve was filed as active; the % refers to the signal ratio); settings: HEK293 ER-alpha-UAS-bla, beta-lactamase ratio, antagonist mode; series mostly up to 69.4 µM
Procedure, shortened: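 Screening used a UAS-driven beta-lactamase reporter integrated into HEK293 cells expressing ER-alpha, stimulated with 17beta-estradiol alongside test compounds over 18 hr at 37C; signal came from LiveBLAzer B/G FRET fluorescence.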

Chain of Estrogen receptor (Homo sapiens) (P03372 whole entry, looked up): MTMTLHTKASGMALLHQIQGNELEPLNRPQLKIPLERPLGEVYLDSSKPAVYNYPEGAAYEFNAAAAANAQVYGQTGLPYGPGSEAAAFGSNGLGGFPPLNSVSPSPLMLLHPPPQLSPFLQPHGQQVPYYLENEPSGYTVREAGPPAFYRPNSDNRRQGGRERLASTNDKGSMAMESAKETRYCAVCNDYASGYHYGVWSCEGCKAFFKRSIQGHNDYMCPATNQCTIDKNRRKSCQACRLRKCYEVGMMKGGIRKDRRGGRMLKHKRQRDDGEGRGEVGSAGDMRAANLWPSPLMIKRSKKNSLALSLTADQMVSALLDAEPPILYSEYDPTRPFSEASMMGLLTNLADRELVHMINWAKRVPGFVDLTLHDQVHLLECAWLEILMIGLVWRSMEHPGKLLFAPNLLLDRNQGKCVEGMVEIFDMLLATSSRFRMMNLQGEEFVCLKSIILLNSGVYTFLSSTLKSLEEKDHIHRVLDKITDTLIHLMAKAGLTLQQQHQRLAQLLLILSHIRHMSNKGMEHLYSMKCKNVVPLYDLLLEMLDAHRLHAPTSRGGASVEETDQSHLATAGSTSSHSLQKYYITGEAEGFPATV

Structure (SMILES)	Potency
NCCCN1CCN(CCCN)CC1	inactive
CCOC(=O)[C@H](CCc1ccccc1)N[C@@H](C)C(=O)N1Cc2cc(OC)c(OC)cc2C[C@H]1C(=O)O	inactive
COc1ccc(S(=O)(=O)Nc2nnc(CC(C)C)s2)cc1	inactive
C[C@]12C(=O)OC(=O)[C@H]1[C@H]1C=C[C@@H]2C1	inactive
Cc1cc(S(=O)(=O)O)c(N)cc1Cl	inactive
OC[C@H]1O[C@@H](O[C@H]2[C@H](O)[C@@H](O)[C@H](O)O[C@@H]2CO)[C@H](O)[C@@H](O)[C@H]1O	inactive
C=CCc1cc(OC)c(O)c(C(=O)NCCO)c1	inactive
COc1ccccc1OCC(O)COC(N)=O (stereo not given)	inactive
OCC(CBr)(CBr)CBr	inactive
OCCN(CCO)c1ccccc1	inactive
CC(C)C(=O)OC/C=C/c1ccccc1	inactive
CCOC(=O)NCCC[Si](OCC)(OCC)OCC	inactive
O=C1C=CC(=O)O1	inactive
CN1CCN(C2=Nc3cc(F)ccc3Cc3ccccc32)CC1	inactive
Oc1ccccc1F	inactive
Nc1cccc(S(=O)(=O)O)c1	inactive

Structure (SMILES)	Potency
COC(=O)C(C)O (stereo not given)	inactive
CC(C)O	inactive
CCCCC1CCC(=O)O1 (stereo not given)	inactive
CC1(C)O[C@@H]2C[C@H]3[C@@H]4CCC5=CC(=O)CC[C@]5(C)[C@@]4(F)[C@@H](O)C[C@]3(C)[C@]2(C(=O)CCl)O1	inactive
C[C@@H]1CN(c2c(F)c(F)c3c(=O)c(C(=O)O)cn(C4CC4)c3c2F)C[C@H](C)N1	inactive
FC(F)(F)C(Cl)(Cl)Cl	inactive
CCCCc1ccc2nc(NC(=O)OC)[nH]c2c1	inactive
FC(F)(F)c1ccccc1	inactive
Cc1ncc(CO)c(CN)c1O	inactive
CCc1cc(Cl)c(OC)c(C(=O)NC[C@@H]2CCCN2CC)c1O	inactive
Cc1nnc(SCC2=C(C(=O)O)N3C(=O)[C@@H](NC(=O)Cn4cnnn4)[C@H]3SC2)s1	inactive
O=C1CCCCCCCCCCC(=O)OCCO1	inactive
CC(C)(CO)[C@@H](O)C(=O)NCCC(=O)O	inactive
CCOC(=O)C1CC(=O)C(=C(O)C2CC2)C(=O)C1 (stereo not given)	inactive
CCOc1ccccc1N	inactive
